In PubChem BioAssay (NCATS):
“And” between values parts separate entries of the source, which are not always exact repeats. Identical values can stand only once. Results filed as inconclusive are left out. The source made the active and inactive calls. Unless noted, calls follow the shape of the dose curve; as a rule, active = well fitted curve in the direction sought with a large enough effect; inconclusive = small, poorly fitted or top-dose-only effect, or another doubt; inactive = no such curve, though single readings can be large; an effect the other way counts as inactive or inconclusive.

Tests used:
[1] = Cell Viability - MRC5 (AID 434; calls by dose curve;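 also: potency is read from the fitted curve at half-maximal effect; cells exposed to compound for 40 hours at 37 °C; potency reflects cytotoxicity seen as loss of intracellular ATP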); details: MRC5 lung fibroblast viability, qHTS
Method in brief: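 ATP luminescence read-out (CellTiter-Glo, 20 min RT) after 40 hr, 37 °C compound exposure of 1500 MRC5 cells/well. Data normalized to DMSO (basal) and 100 uM tamoxifen (100% inhibition); AC50 from standard Hill equation.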

[2] = Cell Viability - HUV-EC-C (AID 542); details: HUV-EC-C endothelial cell viability, qHTS; series mostly up to 92.2 µM;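 also: cells exposed to compound for 40 hours; % is scaled to controls: 0 for no effect and ±100 for the full control effect; nearly all actives have a fitted effect of over 35% in size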
Method in brief: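 Cells were seeded at 1000 per well and incubated 5 hr at 37 °C before compound addition. After 40 hr at 37 °C, CellTiter-Glo reagent was added for 20 min and luminescence read. AC50 values came from Hill-equation modelling.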

[3] = Cellular Toxicity (caspase-3) HepG2 (AID 654); details: HepG2 caspase-3 activation, luminescence; series mostly up to 92.2 µM;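 also: cells exposed to compound for 16 hours before reading; 0% = DMSO alone and 100% = caspase signal from 100 µM tamoxifen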
Method in brief: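 Caspase 3/7 activation in HepG2 is measured as rising luminescence after a 16 hr treatment at 37 °C. Values are scaled between DMSO basal and 100 uM tamoxifen, and AC50 is fitted with the Hill equation.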

[4] = Cellular Toxicity (caspase-3) HUV-EC-C (AID 656); details: HUV-EC-C cells, caspase-3 activation (apoptosis); series mostly up to 92.2 µM
Method in brief: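 Read-out: luminescence proportional to caspase 3/7 activity, measured 20 min after adding Caspase-Glo 3/7 reagent. Cells (HUV-EC-C) had received compound for 16 hr at 37°C. Increases relative to DMSO and 100 uM tamoxifen gave concentration-response AC50 values.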

[5] = Cellular Toxicity (caspase-3) MRC-5 (AID 659); details: MRC-5 cells, luminescence, normalized: DMSO 0%, 10 µM staurosporine 100%; series mostly up to 91.7 µM
Method in brief: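 MRC-5 fibroblasts, 1500/well; 16 h cpd, 37 °C; Caspase-Glo 3/7, 1 h RT; lumi read. Norm: DMSO = 0%, 10 uM staurosporine = 100%. Hill-fit AC50 from qHTS conc-response.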

[6] = Cellular Toxicity (caspase-3) SK-N-SH (AID 661); details: SK-N-SH caspase-3 activation, qHTS, DMSO as zero, staurosporine as full; series mostly up to 91.7 µM
Method in brief: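 Cells were seeded and incubated 5 hr at 37 °C, dosed with compound over a concentration range for 16 hr, then given Caspase-Glo 3/7 reagent for 1 hr at room temperature before luminescence reading.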

[7] = Cellular Toxicity (caspase-3) Hek293 (AID 664); details: HEK293 caspase-3 activation, DMSO = 0%, 100 µM tamoxifen = 100%; at 92.2 µM (top of the series);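 also: cells exposed to compound for 16 h at 37 °C before readout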
Method in brief: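 qHTS, HEK293 (human embryonic kidney), 16 h cpd exposure in complete medium. Caspase-3/7 activation = luminescence increase; normalized to DMSO/100 uM tamoxifen; Hill-fit AC50.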

[8] = Cellular Toxicity (caspase-3) N2a (AID 665); details: N2a cells, luminescence, normalized: DMSO 0%, 10 µM staurosporine 100%; series mostly up to 92.2 µM;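 also: compound exposure lasted 16 h at 37 °C before readout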
Method in brief: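 Caspase-3/7 activation, measured as increased luminescence from aminoluciferin release, is quantified in mouse N2a cells exposed to compounds for 16 h. Values are normalized to DMSO and 10 uM staurosporine, with AC50 derived by Hill modelling.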

[9] = Cellular Toxicity (caspase-3) NIH 3T3 (AID 666); details: NIH 3T3 caspase-3 activation, apoptosis/toxicity, 0% DMSO, 100% is 100 µM tamoxifen; series mostly up to 92.2 µM;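 also: caspase signal read after 16 h compound exposure; 0% = DMSO basal and 100% = 100 µM tamoxifen stimulation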
Method in brief: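 Cells were plated at 1000 per well and incubated 5 hr at 37°C, then compound was added for 16 hr. Caspase-Glo 3/7 reagent followed for 20 min at room temperature before luminescence was read.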

[10] = Cellular Toxicity (caspase-3) Renal Proximal Tubule (AID 667); details: renal proximal tubule cells, primary cells freshly taken from rat; Potency: caspase-3 activation; series mostly up to 91.7 µM;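 also: cells exposed to compound for 16 hours at 37 °C before detection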
Method in brief: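 In qHTS format, rat primary proximal tubule cells seeded at 1000 per well are exposed to compounds for 16 hours at 37 °C. An increase in Caspase-Glo 3/7 luminescence indicates caspase activation.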

[11] = MultiTox-Fluor Cytotoxicity Assay - LYMP1-001 - Dead Cells (AID 946); details: LYMP1-001 lymphoblastoid cells, dead-cell protease fluorescence; series mostly up to 92.2 µM;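 also: 0% = DMSO and 100% = tetraoctylammonium bromide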
Method in brief: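 LYMP1-001 lymphoblastoid cells (2500/well) treated 16 h at 37 C. Dead-cell protease cleavage of bis-AAF-R110 read at Ex/Em 485/520. Normalized to DMSO and 15 uM tetraoctylammonium bromide; AC50 from Hill fits.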

[12] = MultiTox-Fluor Cytotoxicity Assay - LYMP1-003 - Dead Cells (AID 961); details: LYMP1-003 lymphoblastoid cells, dead-cell protease fluorescence; series mostly up to 92.2 µM;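 also: 0% = DMSO and 100% = tetraoctylammonium bromide; nearly all actives have a fitted effect of over 70% in size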
Method in brief: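 LYMP1-003 human lymphoblastoid cells (2500/well) exposed to compound 16 h at 37 C in complete medium; dead-cell protease read with bis-AAF-R110 fluorescence (Ex/Em 485/520) after 60 min at room temperature. Normalized to DMSO and 15 uM tetraoctylammonium bromide; AC50 from Hill fit.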

[13] = MultiTox-Fluor Cytotoxicity Assay - LYMP1-003 - Live Cells (AID 962); details: LYMP1-003 lymphoblastoid cells, MultiTox-Fluor live-cell protease fluorescence; series mostly up to 92.2 µM;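 also: 0% = DMSO only and full loss = 92 µM tetraoctylammonium bromide; cytotoxic hits lower the live-cell protease signal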
Method in brief: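 Acute cytotoxicity is scored as a drop in live-cell protease activity in human lymphoblastoid LYMP1-003 cells after 16 hr compound exposure at 37 C. AC50 values come from Hill-equation modelling of concentration-response data.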

[14] = Cell Viability - LYMP1-003 - Assay at 24 hr (AID 963); details: LYMP1-003 lymphoblastoid cell viability; series mostly up to 92.2 µM;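 also: plate controls were DMSO only for no effect and tetraoctylammonium bromide positive control for full effect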
Method in brief: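 Cytotoxicity is scored as a concentration-dependent fall in ATP-linked luciferase signal in human lymphoblastoid LYMP1-003 cells treated 24 hr at 37 C in complete culture medium.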

[15] = Cell Viability - LYMP1-002 - Assay at 24 hr (AID 993); details: LYMP1-002 lymphoblastoid cells viability; series mostly up to 92.2 µM; also: % is scaled to controls: 0 for no effect and ±100 for the full control effect
Method in brief: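 Acute toxicity is measured as concentration-dependent loss of cellular ATP in a human lymphoblastoid line (Coriell LYMP1-002) after 24 h treatment in complete medium. ATP is quantified by luciferase luminescence and AC50 derived by Hill modelling.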

[16] = qHTS Assay for Identification of Small Molecule Inducers of Hypoxia Response (AID 2120; active = well fitted curve in the direction sought with a large enough effect in the signal ratio, with a control signal flat, not every such curve was filed as active; the % refers to the signal ratio; also: 0% is about no effect); details: hypoxia response reporter cells, beta-lactamase ratio readout; series mostly up to 104 µM
Method in brief: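 Cell-based qHTS for reporter induction: hypoxia response element controlled beta-lactamase in ME-180 cells. Compounds incubated 17 h at 37 degrees C; activity from blue/green (460/530 nm) ratio, inducers ranked by AC50.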

[17] = biological target: Peroxisome proliferator-activated receptor alpha (Homo sapiens) (UniProt Q07869); experiment: qHTS assay for small molecule agonists of the peroxisome proliferator-activated receptor alpha (PPARalpha) signaling pathway (AID 651778); details: PathHunter PPARalpha complementation, chemiluminescence, 6 h; max response: stronger effect = higher value; also: % of control where 0% means no effect
Chain of Peroxisome proliferator-activated receptor alpha (Homo sapiens) (Q07869 whole entry, looked up, the tested form may be a part): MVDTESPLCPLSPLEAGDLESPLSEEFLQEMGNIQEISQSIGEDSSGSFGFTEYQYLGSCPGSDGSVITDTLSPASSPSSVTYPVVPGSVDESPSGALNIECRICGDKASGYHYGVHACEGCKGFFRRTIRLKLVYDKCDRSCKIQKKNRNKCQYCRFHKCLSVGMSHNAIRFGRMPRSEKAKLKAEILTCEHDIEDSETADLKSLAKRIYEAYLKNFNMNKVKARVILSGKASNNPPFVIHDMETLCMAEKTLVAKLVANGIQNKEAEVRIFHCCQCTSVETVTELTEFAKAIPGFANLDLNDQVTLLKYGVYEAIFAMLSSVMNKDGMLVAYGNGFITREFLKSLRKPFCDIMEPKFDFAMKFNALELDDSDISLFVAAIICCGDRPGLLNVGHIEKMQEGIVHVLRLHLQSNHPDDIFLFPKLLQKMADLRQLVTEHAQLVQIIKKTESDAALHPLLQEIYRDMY
Method in brief: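 Enzyme-fragment complementation assay in which ligand-bound PPARalpha translocates and forms an active enzyme that generates chemiluminescence. Cells were plated overnight, exposed to compound for 6 hr at 37 C, and then given detection reagent for 60 min at room temperature.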

[18] = qHTS assay for small molecule agonists of the antioxidant response element (ARE) signaling pathway measured by Nrf2-dependant transcriptional activity - cell viability counter screen (AID 720653; active = well fitted curve in the direction sought with a large enough effect in the repeat runs; an effect the other way counts as inactive or inconclusive; also: % is scaled to controls: 0 for no effect and ±100 for the full control effect); details: ARE-bla HepG2 viability, CellTiter-Glo ATP luminescence, 16 h; max response: stronger effect = lower value
Method in brief: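 ARE-bla HepG2 cells treated with compounds for 16 h at 37C; this counter screen measures viability as intracellular ATP by CellTiter-Glo luminescence after 30 min at room temperature.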

[19] = qHTS assay for cell viability of HEK293 cells (AID 743288); details: ATP luminescence (CellTiter-Glo), 18 h; max response: stronger effect = lower value; also: % is scaled to controls: 0 for no effect and ±100 for the full control effect; nearly all actives have a fitted effect of over 50% in size
Method in brief: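 Quantitative high-throughput screen: compounds were pinned onto parental HEK293 cells (2,000 per well) after a minimum 5 h settling at 37 C, incubated 18 h at 37 C, and intracellular ATP measured by luciferase luminescence.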

[20] = qHTS assay for cell viability of the p53RE-bla HCT-116 cell line (AID 743292); details: p53RE-bla HCT-116 viability, ATP luminescence, 16 h; series mostly up to 95 µM; also: % is scaled to controls: 0 for no effect and ±100 for the full control effect; nearly all actives have a fitted effect of over 55% in size
Method in brief: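 HCT-116 p53RE-bla cells seeded 4,000/well; 5 h at 37 C; compound (DMSO) added; 16 h at 37 C; CellTiter-Glo added, 30 min RT; luminescence read.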

Nc1ccc(-c2ccc(N)c(O)c2)cc1O
inactive: Potency [1] > 92 µM | Potency [2] | Potency [3] | Potency [4] | outcome [5] | outcome [6] | caspase-3 activation [7] 0.00867% | outcome [8] | outcome [9] | Potency [10] | Potency [11] | Potency [12] | Potency [13] | Potency [14] | Potency [15] | Potency [16] | max response [17] -5.39% | max response [18] 1.43% | max response [19] -18.5% | Potency [20]

CC(=O)CC(=O)Nc1ccccc1
inactive: Potency [1] > 92 µM | Potency [2] | Potency [3] | Potency [4] | outcome [5] | outcome [6] | caspase-3 activation [7] -0.00159% | outcome [8] | outcome [9] | Potency [10] | Potency [11] | Potency [12] | Potency [13] | Potency [14] | Potency [15] | Potency [16] | max response [17] 0.169% and 0.0126% | max response [18] -0.0894% and -4.18% | max response [19] 2.12% and -0.894% | Potency [20]

Oc1cc(Cl)cc(Cl)c1Cl
inactive: Potency [1] > 92 µM | Potency [2] | Potency [3] | Potency [4] | outcome [5] | outcome [6] | caspase-3 activation [7] -0.269% | outcome [8] | outcome [9] | Potency [10] | Potency [11] | Potency [12] | Potency [13] | Potency [14] | Potency [15] | Potency [16] | max response [17] 6.36% | max response [18] -7.11% | max response [19] -4.35% | Potency [20]

COc1ccc(C)cc1N
inactive: Potency [1] > 92 µM | Potency [2] | Potency [3] | Potency [4] | outcome [5] | outcome [6] | caspase-3 activation [7] 0.602% | outcome [8] | outcome [9] | Potency [10] | Potency [11] | Potency [12] | Potency [13] | Potency [14] | Potency [15] | Potency [16] | max response [17] -6.24% | max response [18] -10.4% | max response [19] -15% | Potency [20]

Cc1ccc(O)c(N)c1
inactive: Potency [1] > 92 µM | Potency [2] | Potency [3] | Potency [4] | outcome [5] | outcome [6] | caspase-3 activation [7] 1.75% | outcome [8] | outcome [9] | Potency [10] | Potency [11] | Potency [12] | Potency [13] | Potency [14] | Potency [15] | Potency [16] | max response [17] -1.19% | max response [18] -26.2% | max response [19] -7.01% | Potency [20]
